Experimental data: ChEMBL document CHEMBL3988442, “University of Dundee, Small-Polar-MMV Screening Library” (2021)

What follows are compounds tested against T1, Aspartate--tRNA(Asp/Asn) ligase (Mycobacterium tuberculosis (strain ATCC 25618 / H37Rv)) (UniProt P9WFW3) (assay: Assay for Asp RNA synthetase-1 from Mycobacterium tuberculosis). Conditions: 30 µM.
T1 sequence (whole entry): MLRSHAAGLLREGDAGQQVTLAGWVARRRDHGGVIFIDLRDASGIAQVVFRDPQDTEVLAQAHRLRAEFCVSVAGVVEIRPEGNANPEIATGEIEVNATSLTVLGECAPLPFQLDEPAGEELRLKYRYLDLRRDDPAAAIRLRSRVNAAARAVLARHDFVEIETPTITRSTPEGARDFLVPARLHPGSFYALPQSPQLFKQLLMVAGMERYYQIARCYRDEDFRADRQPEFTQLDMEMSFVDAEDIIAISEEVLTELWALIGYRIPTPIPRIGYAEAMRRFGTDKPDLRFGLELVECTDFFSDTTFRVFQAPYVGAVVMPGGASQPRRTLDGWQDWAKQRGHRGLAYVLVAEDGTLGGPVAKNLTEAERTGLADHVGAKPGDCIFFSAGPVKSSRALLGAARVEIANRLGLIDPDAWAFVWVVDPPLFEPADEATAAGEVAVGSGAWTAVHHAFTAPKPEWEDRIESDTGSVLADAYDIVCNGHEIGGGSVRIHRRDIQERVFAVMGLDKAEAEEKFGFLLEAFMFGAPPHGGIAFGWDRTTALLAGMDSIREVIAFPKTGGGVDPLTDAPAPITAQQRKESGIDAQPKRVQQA
Type: functional
Design: scale not given: in the data most compounds retested in dose-response had high values

| SMILES | Percent Effect |
| --- | --- |
| NC(=O)C1CCN(C(=O)c2cccc(OCc3cscn3)c2)CC1 | -1.48% |
| O=C(N1CCCO1)[C@@]12CCO[C@@H]1CCN(C1CCCCC1)C2 | -5.76% |
| CC(C)(C)NC(=O)CNC(=O)CCc1ccccc1Br | 0.279% |
| Cc1cc(-c2cnc(NC3CC3)nc2-c2ccc(C)o2)on1 | -2.52% |
| O=C(COc1coc(CN2CCCCC2)cc1=O)Nc1ccc(Cl)cc1 | 3.86% |
| CC(=O)N1CCC2(CCCN(C(=O)c3ccccc3)C2)C1 (stereo not given) | -1.28% |
| COc1ccc(CN2CCN(C(C)=O)CC3(CC(=O)N(C)C3)C2)cc1 (stereo not given) | 1.68% |
| Cc1cc(CN2CCN(C(=O)c3sccc3C(C)C)CC2)no1 | 0.346% |
| Cc1cc(C)n(C2CN(CC(O)c3ccc(F)cc3)C2)n1 (stereo not given) | 2.19% |
| O=C1CC(c2ccncc2)c2c(c(C(=O)O)cn2-c2ccc(F)cc2)N1 (stereo not given) | 2.32% |
| Cn1cnc2c(N3CCCC3)nc(C3CCNCC3)cc21 | 3.17% |
| CCN1CCOC(CNCc2ccccn2)C1 (stereo not given) | 1.04% |
| Cn1cc(CN2CCn3cc(CNC(=O)c4cccn4C)nc3C2)cn1 | 2.49% |
| O=C(Nc1cc(F)ccc1OCC1CCCO1)c1ccc(O)nc1 (stereo not given) | 5.1% |
| Cc1nc(CN2CCCC(N(C)CCc3cccs3)C2)no1 (stereo not given) | -3.43% |
| CC(Cn1cccn1)NC(=O)N1CCN(Cc2cccs2)CC1 (stereo not given) | -5.57% |
| CCOCC1CN(C)Cc2cnn(CC3CCCC3)c21 (stereo not given) | -2.58% |
| CCCc1cc(CNC(=O)C2CCOc3ccccc3C2)on1 (stereo not given) | 2.59% |
| CN(CCCNC(=O)N1CCCC1c1ccsc1)c1ccccn1 (stereo not given) | -3.28% |
| Cc1ccccc1CN1CCN(CC(=O)Nc2cccnc2)CC1 | -2.08% |

| SMILES | Percent Effect |
| --- | --- |
| CC(C)OCCCN1CCCC(c2nc3ccccc3n2C(C)C)C1 (stereo not given) | 6.04% |
| CCn1c(CN2CCCN(C(=O)OC)CC2)nc2c(F)cccc21 | -0.656% |
| Nc1ncc2c(n1)CN(C1CCCC1)C2=O | 6.87% |
| COCCC(=O)N1CC[C@@H](N(C)C)[C@@H]1Cc1ccccc1 | -3.16% |
| O=C(CCn1cnnc1)N1CCCC(c2ncc[nH]2)C1 (stereo not given) | 5.32% |
| Cc1nnc(NC(=O)NCc2cc(F)cc(F)c2)s1 | 4.55% |
| O=C(NCCN1CCC(c2cccs2)CC1)Nc1cccs1 | -7.93% |
| Fc1ccc(CN2CCCN(Cc3cscn3)CC2)cc1 | 1.87% |
| CNc1nc2c(s1)C(c1cccc(F)c1F)CC(=O)N2 (stereo not given) | 34.5% |
| CC(C)CN1CCC(c2nc3c([nH]2)CC(C)(C)CNC3=O)C1 (stereo not given) | 1.44% |
| CCOc1cc(CNC(=O)N2CCC(Cc3cnn(C)c3)C2)ccn1 (stereo not given) | -2.52% |
| CC(C)N1CCC(Cc2cc(-c3ccccc3C(=O)O)ncn2)CC1 | -0.134% |
| Cc1noc(C)c1CNC(=O)c1ccc(NC2CC2)nc1 | 3.65% |
| CC(C)Cc1noc(CN(C)C(=O)C2COc3ccccc3C2)n1 (stereo not given) | -1.81% |
| CCN(CC)S(=O)(=O)N1CCCC(c2cccc(C(=O)O)c2)C1 (stereo not given) | -1.97% |
| Cc1csc(C2CCCN(C(=O)c3cnc[nH]3)C2)n1 (stereo not given) | 5.76% |
| COCCC(=O)N1CCC(c2noc3nc(C)cc(C(F)(F)F)c23)CC1 | 1.68% |
| Cc1nc(C)n(CC2CN(CC(=O)Nc3nccs3)CCO2)n1 (stereo not given) | -3.2% |
| Cc1nn(C)c(C)c1NC(=O)CN1CCc2c(nc(C3CC3)n2C)C1 | -0.703% |
| Cn1cnc2c1C(COCC1CC1)CN(Cc1ccc3c(c1)OCO3)C2 (stereo not given) | 0.999% |
